Among all 39,000 compounds or so, about 3,300 (8.5%) were called active. Many of the other results were omitted from the sample, so actives are more common in it than they were.

The subject of the assay is HepG2. Put plainly: cytotoxicity call (relative viability < 0.9). As to conditions: 10 µM.
With `C[C@@H]1CCCCO[C@H](CN(C)CC2CCCCC2)[C@H](C)CN([C@@H](C)CO)C(=O)c2cc(NC(=O)Nc3ccc(F)cc3)ccc2O1`, the cytotoxicity call is “active”.

`NS(=O)(=O)c1cccc2c1c([N+](=O)[O-])cc1[nH]c(=O)c(=O)[nH]c12`: the cytotoxicity call is “inactive”. With `C[C@H]1CN([C@@H](C)CO)C(=O)Cc2cc(NS(=O)(=O)c3cn(C)cn3)ccc2O[C@@H]1CN(C)CC1CCCCC1` the entry was “inactive”; with `CCCCCOc1ccc(-c2cc(-c3ccc(C(=O)N[C@H]4C[C@@H](O)[C@@H](O)NC(=O)[C@H]5[C@@H](O)[C@@H](C)CN5C(=O)[C@H]([C@@H](O)CC(N)=O)NC(=O)[C@H]([C@@H](O)[C@@H](O)c5ccc(O)c(OS(=O)(=O)O)c5)NC(=O)[C@H]5C[C@@H](O)CN5C(=O)[C@H]([C@@H](C)O)NC4=O)cc3)no2)cc1`, “inactive”; with `COCC(=O)N1C[C@@H](C)[C@H](OC)CN(C)C(=O)c2ccc(NC(=O)c3ccc(OC)cc3)cc2OC[C@@H]1C`, “inactive”. Consider `C[C@H]1CN([C@@H](C)CO)S(=O)(=O)c2ccc(C#CC3CCCC3)cc2O[C@@H]1CN(C)C(=O)Cc1ccncc1`, for which the cytotoxicity call was “inactive”. With `Cc1noc(C)c1NC(=O)Nc1ccc2c(c1)CC(=O)N([C@@H](C)CO)C[C@@H](C)[C@H](CN(C)S(=O)(=O)c1cn(C)cn1)O2` the entry was “inactive”; with `C[C@H](CO)N1C[C@H](C)[C@H](CN(C)Cc2ccc(C(=O)Nc3ccccc3N)cc2)Oc2c(NC(=O)c3nc4ccccc4s3)cccc2C1=O`, “inactive”. On to `C[C@@H]1CN([C@@H](C)CO)C(=O)c2cccc(NS(=O)(=O)c3cccs3)c2O[C@H]1CN(C)Cc1ccc(Cl)c(Cl)c1`, for which the cytotoxicity call is “inactive”.

As to `Cc1noc(C)c1NC(=O)N(C)C[C@H]1OCCCC[C@@H](C)Oc2ccc(NC(=O)NC3CCCCC3)cc2C(=O)N([C@@H](C)CO)C[C@H]1C`, the cytotoxicity call is “inactive”. With `Cc1noc(C)c1NC(=O)Nc1ccc2c(c1)C(=O)N([C@H](C)CO)C[C@@H](C)[C@@H](CN(C)C(=O)Nc1ccc(C(F)(F)F)cc1)O2` the entry was “inactive”. `COc1ccccc1NC(=O)N(C)C[C@@H]1Oc2ncc(Br)cc2C(=O)N([C@H](C)CO)C[C@H]1C`: the cytotoxicity call is “inactive”.

Turning to `COc1ccc(CN(C)C[C@@H]2OCCCC[C@@H](C)Oc3ccc(NS(=O)(=O)c4ccc(F)cc4)cc3C(=O)N([C@@H](C)CO)C[C@H]2C)cc1`, the cytotoxicity call is “inactive”.

Take `C[C@H](CO)N1C[C@H](C)[C@H](CN(C)Cc2ccc(Cl)c(Cl)c2)Oc2ccc(NC(=O)NC3CCCCC3)cc2C1=O`: the cytotoxicity call is “inactive”. For `C[C@@H]1CCCCO[C@H](CN(C)Cc2ccccc2)[C@@H](C)CN([C@H](C)CO)C(=O)c2cc(NC(=O)Nc3ccc(C(F)(F)F)cc3)ccc2O1`, the cytotoxicity call is “active”. With `COc1ccc(S(=O)(=O)N(C)C[C@H]2Oc3c(NC(=O)Nc4cccc5ccccc45)cccc3C(=O)N([C@@H](C)CO)C[C@@H]2C)cc1` the entry was “active”; with `C[C@H]1CN([C@@H](C)CO)S(=O)(=O)c2ccc(Br)cc2O[C@H]1CN(C)C(=O)Cc1ccccc1`, “active”; with `COc1ccc(NC(=O)Nc2ccc3c(c2)CC(=O)N([C@H](C)CO)C[C@H](C)[C@H](CN(C)Cc2ccc(-c4ccccc4)cc2)O3)cc1`, “active”. With `C[C@@H]1CN([C@H](C)CO)C(=O)c2cc(NS(=O)(=O)c3ccc(F)cc3)ccc2O[C@H]1CN(C)CC1CC1` the entry was “inactive”. With `Cc1ccc(S(=O)(=O)Nc2ccc3c(c2)C(=O)N([C@@H](C)CO)C[C@H](C)[C@H](CN(C)Cc2ccc(C(F)(F)F)cc2)OCCCC[C@H](C)O3)cc1` the entry was “inactive”; with `Cn1c(=O)c2c(ncn2CCNC2=NCCC2)n(C)c1=O`, “inactive”; with `COc1ccc(C(=O)c2ccccc2)c(O)c1`, “inactive”.

For the compound `O=C(C[C@H]1C[C@H]2c3cc(NC(=O)Nc4ccccc4F)ccc3O[C@H]2[C@@H](CO)O1)NCc1ccc(Oc2ccccc2)cc1`, the cytotoxicity call was “inactive”. As to `C[C@@H]1CN([C@H](C)CO)C(=O)c2cc(NC(=O)c3ccccc3)ccc2O[C@@H](C)CCCCO[C@H]1CN(C)C(=O)Nc1ccc(C(F)(F)F)cc1`, the cytotoxicity call is “inactive”.

`Cc1ccc(S(=O)(=O)Nc2ccc3c(c2)C(=O)N([C@H](C)CO)C[C@H](C)[C@H](CN(C)C(=O)CCC(F)(F)F)OCCCC[C@H](C)O3)cc1`: the cytotoxicity call was “inactive”.

On to `CS(=O)(=O)N1C[C@H](O)COC[C@@H]2O[C@@H](CC(=O)NCc3ccccc3)CC[C@H]21`, for which the cytotoxicity call is “inactive”. In the case of `C[C@H]1CN([C@@H](C)CO)C(=O)c2cc(C#Cc3ccccc3F)cnc2O[C@@H]1CN(C)S(=O)(=O)c1ccccc1F` it was “inactive”; in that of `CC(C)NC(=O)N(C)C[C@H]1Oc2ccc(NS(=O)(=O)c3ccccc3)cc2CC(=O)N([C@@H](C)CO)C[C@H]1C`, “inactive”; in that of `C[C@@H]1CN([C@H](C)CO)C(=O)c2cc(-c3cccnc3)cnc2O[C@H]1CN(C)Cc1ccc(Oc2ccccc2)cc1`, “inactive”.

Take `COC(=O)C[C@@H]1CC[C@H]2[C@H](COc3ccc(NS(=O)(=O)c4ccccc4Cl)cc3C(=O)N2C)O1`: the cytotoxicity call is “inactive”. In the case of `COC(=O)CNC(=O)c1ccc(F)cc1` it was “inactive”; in that of `COCC(=O)N1C[C@H](C)[C@H](OC)CN(C)C(=O)c2ccc(NC(=O)c3ccc(OC)cc3)cc2OC[C@@H]1C`, “inactive”.

Regarding `Cc1ccc(S(=O)(=O)N(C)C[C@@H]2OCCCC[C@@H](C)Oc3ccc(NC(=O)Nc4c(C)noc4C)cc3C(=O)N([C@@H](C)CO)C[C@H]2C)cc1`, the cytotoxicity call is “inactive”. With `CCC1(O)C(=O)OCc2c1cc1n(c2=O)Cc2cc3c(CN(C)C)c(O)ccc3nc2-1.Cl` (centres undefined) the entry was “active”; with `C[C@H]1CN([C@@H](C)CO)C(=O)Cc2cc(NC(=O)CCN3CCOCC3)ccc2O[C@@H]1CN(C)Cc1ccncc1`, “inactive”.

Consider `COCC(=O)N(C)C[C@@H]1Oc2cc(C#Cc3ccccc3)ccc2S(=O)(=O)N([C@@H](C)CO)C[C@H]1C`, for which the cytotoxicity call was “inactive”. On to `C/C=C/C(=O)N1CCC=CC1=O`, for which the cytotoxicity call was “inactive”. In the case of `COCC#Cc1ccc([C@@H]2[C@@H](CO)N3C(=O)CN(C(=O)C4CCOCC4)C[C@H]23)cc1` it was “inactive”; in that of `C[C@@H]1CN([C@@H](C)CO)C(=O)c2cc(-c3ccc(C(=O)N(C)C)cc3)cnc2O[C@H]1CN(C)C(=O)CN(C)C`, “inactive”; in that of `C[C@H]1CN([C@@H](C)CO)C(=O)c2cccc(NC(=O)Nc3ccc(C(F)(F)F)cc3)c2O[C@H]1CN(C)Cc1ccc(C(=O)Nc2ccccc2N)cc1`, “inactive”.

Consider `COc1cccc(NC(=O)N2C[C@@H](O)COC[C@@H]3O[C@H](CC(=O)NCCCN4CCOCC4)CC[C@H]32)c1`, for which the cytotoxicity call is “inactive”. With `C[C@H]1CN([C@@H](C)CO)C(=O)c2cc(NC(=O)Nc3ccc(F)cc3)ccc2O[C@H]1CN(C)Cc1ccc(Oc2ccccc2)cc1` the entry was “inactive”; with `C[C@@H]1CCCCO[C@@H](CN(C)C(=O)Nc2ccc(C(F)(F)F)cc2)[C@H](C)CN([C@H](C)CO)C(=O)c2cc(NC(=O)Nc3ccc(F)cc3)ccc2O1`, “active”; with `C[C@@H]1CN([C@H](C)CO)C(=O)c2cc(NC(=O)Nc3ccc(C(F)(F)F)cc3)ccc2O[C@H]1CN(C)Cc1ccccc1`, “active”. With `COCCCN1C(=O)[C@@]2(Cc3ccccc31)c1ccccc1C(=O)N(C1CCCCC1)[C@H]2c1ccc(CO)cc1` the entry was “inactive”. Consider `C[C@H]1CCCCO[C@H](CN(C)S(=O)(=O)c2ccc(F)cc2)[C@@H](C)CN([C@@H](C)CO)C(=O)c2cc(NC(=O)c3ccccc3)ccc2O1`, for which the cytotoxicity call is “active”. For the compound `C[C@H]1CN([C@@H](C)CO)C(=O)c2cccc(NC(=O)Nc3ccc(C(F)(F)F)cc3)c2O[C@@H]1CN(C)C(=O)Nc1cccc2ccccc12`, the cytotoxicity call is “active”. In the case of `Cc1ccc(S(=O)(=O)N(C)C[C@H]2OCCCC[C@H](C)Oc3ccc(NC(=O)Nc4cccc5ccccc45)cc3C(=O)N([C@@H](C)CO)C[C@@H]2C)cc1` it was “inactive”.

For the compound `C[C@H]1CN([C@@H](C)CO)C(=O)c2cccc(NC(=O)Nc3ccc4c(c3)OCO4)c2O[C@H]1CN(C)Cc1ccc(-c2ccccc2)cc1`, the cytotoxicity call was “inactive”. As to `C[C@@H]1CN([C@@H](C)CO)C(=O)c2cc(NS(=O)(=O)c3cn(C)cn3)ccc2O[C@@H]1CN(C)S(=O)(=O)c1ccc(Cl)cc1`, the cytotoxicity call is “inactive”. With `CCOC(=O)c1ccc(N2NC(=O)/C(=C/c3ccc([N+](=O)[O-])o3)C2=O)cc1` the entry was “inactive”; with `C[C@@H]1CCCCO[C@@H](CN(C)Cc2ccc3c(c2)OCO3)[C@H](C)CN([C@@H](C)CO)C(=O)c2cc(NC(=O)Nc3cccc4ccccc34)ccc2O1`, “inactive”. As to `C[C@@H]1CN([C@@H](C)CO)C(=O)c2cccc(NS(=O)(=O)c3ccc(Cl)cc3)c2O[C@H]1CN(C)Cc1ccc(-c2ccccc2)cc1`, the cytotoxicity call is “inactive”.

`C[C@@H]1CN([C@@H](C)CO)C(=O)Cc2cc(NC(=O)NC3CCCCC3)ccc2O[C@@H]1CN(C)Cc1ccc(Oc2ccccc2)cc1`: the cytotoxicity call is “active”. Take `C[C@@H]1CN([C@@H](C)CO)C(=O)c2c(c3ccccc3n2C)-c2ccccc2CO[C@@H]1CN(C)Cc1ccc2c(c1)OCCN2C`: the cytotoxicity call was “inactive”. `C[C@@H]1CCCCO[C@H](CN(C)Cc2ccc(Cl)c(Cl)c2)[C@@H](C)CN([C@H](C)CO)C(=O)c2cc(NC(=O)NC3CCCCC3)ccc2O1`: the cytotoxicity call is “inactive”.

Consider `CC(C)C(=O)[C@@H]1C(=O)O[C@@H](c2ccoc2)[C@]2(C)[C@H](O)[C@@H](O)[C@@]34O[C@]5(C)O[C@]3([C@H]12)[C@H](O)[C@@]1(O)[C@H](O)[C@]2(C)C[C@]1(O5)[C@@]4(C)[C@H]2CC(=O)O`, for which the cytotoxicity call was “active”. With `COc1ccc(S(=O)(=O)N(C)C[C@@H]2OCCCC[C@H](C)Oc3ccc(NC(=O)C4CCCCC4)cc3C(=O)N([C@H](C)CO)C[C@H]2C)cc1` the entry was “inactive”; with `CCc1oc(CC[C@@H](CO)NC(=O)NCCn2cc(C3(O)CCCCC3)nn2)c(C(=O)OC)c1C(=O)OC`, “inactive”; with `Cc1ccc(S(=O)(=O)N(C)C[C@@H]2Oc3c(NC(=O)Nc4cccc5ccccc45)cccc3C(=O)N([C@@H](C)CO)C[C@H]2C)cc1`, “inactive”. `C[C@H](CO)N1C[C@H](C)[C@@H](CN(C)C(=O)C2CCCCC2)OCCCC[C@H](C)Oc2ccc(NC(=O)Nc3ccccc3)cc2C1=O`: the cytotoxicity call is “inactive”. With `Cc1noc(C)c1NC(=O)N(C)C[C@H]1Oc2ccc(NC(=O)Nc3cccc4ccccc34)cc2C(=O)N([C@H](C)CO)C[C@@H]1C` the entry was “inactive”.

For the origin of these results see the antibiotic and cytotoxicity screens of Wong et al. (2023).
